The values that follow come from ChEMBL document CHEMBL1961873, “Compounds: GSK PKIS; Assays: Nanosyn kinase panel” (2012).

Molecules are shown by their SMILES.

Assay [1] concerns Tyrosine-protein kinase ABL1 (Homo sapiens), P00519 [T315I]. The note with it: at 1 µM.
Assay [2] deals with Tyrosine-protein kinase ABL1 (Homo sapiens), P00519 [Y253F]. The note with it: at 0.1 µM.
Assay [3] shares this test system. To be noted: at 1 µM.
The target in assay [4] is Tyrosine-protein kinase ABL1 (Homo sapiens) (UniProt P00519). To be noted: at 0.1 µM.
For assay [5] the target is unchanged. To be noted: at 1 µM.
In assay [6] the target is ALK tyrosine kinase receptor (Homo sapiens) (UniProt Q9UM73). To be noted: at 0.1 µM.
Sequence of ALK tyrosine kinase receptor (Homo sapiens) (Q9UM73 19-1620 limits assumed): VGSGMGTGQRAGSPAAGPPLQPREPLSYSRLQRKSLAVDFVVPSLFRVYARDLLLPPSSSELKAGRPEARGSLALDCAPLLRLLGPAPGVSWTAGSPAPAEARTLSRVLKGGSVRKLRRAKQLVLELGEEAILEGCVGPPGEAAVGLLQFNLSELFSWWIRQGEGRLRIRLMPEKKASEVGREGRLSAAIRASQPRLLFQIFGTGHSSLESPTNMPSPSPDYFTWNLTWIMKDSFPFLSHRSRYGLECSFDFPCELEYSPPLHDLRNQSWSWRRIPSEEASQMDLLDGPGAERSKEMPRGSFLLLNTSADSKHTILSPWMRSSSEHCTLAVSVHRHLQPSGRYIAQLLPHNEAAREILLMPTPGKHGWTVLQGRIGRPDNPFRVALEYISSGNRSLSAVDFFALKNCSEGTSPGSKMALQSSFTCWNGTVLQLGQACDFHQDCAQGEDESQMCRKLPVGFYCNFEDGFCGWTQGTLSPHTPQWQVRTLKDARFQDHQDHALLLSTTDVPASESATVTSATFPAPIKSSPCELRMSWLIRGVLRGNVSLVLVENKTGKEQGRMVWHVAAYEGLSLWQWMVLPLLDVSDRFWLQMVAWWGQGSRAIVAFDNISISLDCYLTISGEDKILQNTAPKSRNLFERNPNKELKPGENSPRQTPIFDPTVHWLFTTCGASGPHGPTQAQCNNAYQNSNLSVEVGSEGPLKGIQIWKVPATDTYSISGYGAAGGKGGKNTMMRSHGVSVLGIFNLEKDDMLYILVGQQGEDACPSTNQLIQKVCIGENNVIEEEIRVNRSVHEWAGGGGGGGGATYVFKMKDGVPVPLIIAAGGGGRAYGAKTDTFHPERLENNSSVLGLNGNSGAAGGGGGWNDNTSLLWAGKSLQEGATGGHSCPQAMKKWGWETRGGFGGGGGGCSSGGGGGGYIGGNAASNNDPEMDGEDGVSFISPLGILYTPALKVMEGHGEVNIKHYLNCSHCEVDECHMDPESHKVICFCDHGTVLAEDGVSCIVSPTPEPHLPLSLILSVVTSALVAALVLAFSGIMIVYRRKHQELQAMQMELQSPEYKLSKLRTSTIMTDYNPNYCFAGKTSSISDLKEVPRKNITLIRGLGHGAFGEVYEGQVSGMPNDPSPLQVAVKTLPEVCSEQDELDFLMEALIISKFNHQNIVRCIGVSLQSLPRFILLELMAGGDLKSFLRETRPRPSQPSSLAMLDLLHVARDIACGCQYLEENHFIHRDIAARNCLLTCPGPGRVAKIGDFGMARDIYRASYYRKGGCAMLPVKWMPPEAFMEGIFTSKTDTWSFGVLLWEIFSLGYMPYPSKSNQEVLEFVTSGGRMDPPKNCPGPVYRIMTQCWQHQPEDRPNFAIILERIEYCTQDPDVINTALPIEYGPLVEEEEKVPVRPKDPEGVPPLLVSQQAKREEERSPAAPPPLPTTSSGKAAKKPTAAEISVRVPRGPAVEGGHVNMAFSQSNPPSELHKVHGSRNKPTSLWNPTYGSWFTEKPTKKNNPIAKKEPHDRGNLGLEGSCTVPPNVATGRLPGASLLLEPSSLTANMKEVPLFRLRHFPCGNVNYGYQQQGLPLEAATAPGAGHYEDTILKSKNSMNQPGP
For assay [7] the target is unchanged. To be noted: at 1 µM.
Assay [8] has as its target Tyrosine-protein kinase ABL2 (Homo sapiens) (UniProt P42684). The note with it: at 0.1 µM.
Assay [9] shares this target. The note with it: at 1 µM.
The target of assay [10] is Tyrosine-protein kinase receptor UFO (Homo sapiens) (UniProt P30530). The note with it: at 0.1 µM.
Assay [11] shares this target. The note with it: at 1 µM.
Assay [12] has as its target Tyrosine-protein kinase Blk (Homo sapiens) (UniProt P51451). To be noted: at 0.1 µM.
The target is the same in assay [13]. To be noted: at 1 µM.
For assay [14], the target named is T1, Cytoplasmic tyrosine-protein kinase BMX (Homo sapiens) (UniProt P51813).
T1 sequence (whole entry): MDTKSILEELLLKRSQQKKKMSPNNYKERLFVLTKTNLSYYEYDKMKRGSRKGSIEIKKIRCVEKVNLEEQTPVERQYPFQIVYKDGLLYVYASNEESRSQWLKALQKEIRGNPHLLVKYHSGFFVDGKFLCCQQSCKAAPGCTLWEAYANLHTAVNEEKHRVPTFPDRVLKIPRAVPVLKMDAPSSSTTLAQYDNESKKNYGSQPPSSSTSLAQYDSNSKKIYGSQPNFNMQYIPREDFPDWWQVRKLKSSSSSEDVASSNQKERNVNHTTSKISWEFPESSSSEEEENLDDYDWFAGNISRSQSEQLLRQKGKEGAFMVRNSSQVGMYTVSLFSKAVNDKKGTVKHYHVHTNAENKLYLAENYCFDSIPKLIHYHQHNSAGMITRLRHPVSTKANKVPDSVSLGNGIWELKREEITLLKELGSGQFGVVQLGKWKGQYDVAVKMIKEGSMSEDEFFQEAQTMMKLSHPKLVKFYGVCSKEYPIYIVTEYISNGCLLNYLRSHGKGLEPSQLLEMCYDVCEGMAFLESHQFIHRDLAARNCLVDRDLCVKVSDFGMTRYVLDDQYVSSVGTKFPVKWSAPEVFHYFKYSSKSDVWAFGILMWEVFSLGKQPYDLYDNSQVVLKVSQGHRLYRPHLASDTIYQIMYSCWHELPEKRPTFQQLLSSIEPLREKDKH
To be noted: at 0.1 µM.

For assay [15], the target named is T1, Cytoplasmic tyrosine-protein kinase BMX (Homo sapiens). The note with it: at 1 µM.
Assay [16] has as its target Protein-tyrosine kinase 6 (Homo sapiens) (UniProt Q13882). The note with it: at 0.1 µM.
Assay [17] has the same target. The note with it: at 1 µM.
The target in assay [18] is Tyrosine-protein kinase BTK (Homo sapiens) (UniProt Q06187). The note with it: at 0.1 µM.
Sequence of Tyrosine-protein kinase BTK (Homo sapiens) (Q06187 whole entry): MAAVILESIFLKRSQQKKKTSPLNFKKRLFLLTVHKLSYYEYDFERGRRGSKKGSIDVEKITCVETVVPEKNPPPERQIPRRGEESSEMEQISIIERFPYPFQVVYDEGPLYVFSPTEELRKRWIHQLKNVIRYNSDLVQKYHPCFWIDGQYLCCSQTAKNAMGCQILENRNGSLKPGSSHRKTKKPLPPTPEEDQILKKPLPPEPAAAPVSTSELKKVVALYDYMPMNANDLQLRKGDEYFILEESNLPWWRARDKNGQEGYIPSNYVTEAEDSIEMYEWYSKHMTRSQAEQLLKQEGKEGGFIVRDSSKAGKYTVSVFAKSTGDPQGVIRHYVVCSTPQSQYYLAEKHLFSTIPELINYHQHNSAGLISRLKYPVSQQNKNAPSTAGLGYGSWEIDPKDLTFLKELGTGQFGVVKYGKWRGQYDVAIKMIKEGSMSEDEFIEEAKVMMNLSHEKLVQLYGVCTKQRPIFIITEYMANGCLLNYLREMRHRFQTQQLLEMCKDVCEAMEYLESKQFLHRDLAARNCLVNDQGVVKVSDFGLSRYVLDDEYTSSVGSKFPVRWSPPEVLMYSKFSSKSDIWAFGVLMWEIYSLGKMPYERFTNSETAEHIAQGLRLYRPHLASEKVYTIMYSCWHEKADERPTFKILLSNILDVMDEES
Assay [19] shares this target. The note with it: at 1 µM.
The target of assay [20] is Tyrosine-protein kinase CSK (Homo sapiens) (UniProt P41240). To be noted: at 0.1 µM.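 Note: value given is the averaged percent inhibition of CSK kinase activity, from the GSK PKIS kinase inhibitor set screening panel.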
Sequence of Tyrosine-protein kinase CSK (Homo sapiens) (P41240 2-450 limits assumed): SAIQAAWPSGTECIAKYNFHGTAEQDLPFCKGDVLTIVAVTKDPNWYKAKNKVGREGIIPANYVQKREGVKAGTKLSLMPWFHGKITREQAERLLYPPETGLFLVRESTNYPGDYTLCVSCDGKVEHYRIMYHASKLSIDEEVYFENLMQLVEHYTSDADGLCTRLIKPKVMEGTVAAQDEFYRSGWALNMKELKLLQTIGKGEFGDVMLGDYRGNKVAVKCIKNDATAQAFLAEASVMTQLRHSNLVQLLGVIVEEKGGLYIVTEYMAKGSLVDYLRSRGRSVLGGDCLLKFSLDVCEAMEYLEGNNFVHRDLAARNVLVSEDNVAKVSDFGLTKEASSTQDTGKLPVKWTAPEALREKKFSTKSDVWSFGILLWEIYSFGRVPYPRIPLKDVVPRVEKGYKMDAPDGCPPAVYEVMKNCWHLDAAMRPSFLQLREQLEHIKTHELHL

Sequence of Tyrosine-protein kinase ABL2 (Homo sapiens) (P42684 whole entry): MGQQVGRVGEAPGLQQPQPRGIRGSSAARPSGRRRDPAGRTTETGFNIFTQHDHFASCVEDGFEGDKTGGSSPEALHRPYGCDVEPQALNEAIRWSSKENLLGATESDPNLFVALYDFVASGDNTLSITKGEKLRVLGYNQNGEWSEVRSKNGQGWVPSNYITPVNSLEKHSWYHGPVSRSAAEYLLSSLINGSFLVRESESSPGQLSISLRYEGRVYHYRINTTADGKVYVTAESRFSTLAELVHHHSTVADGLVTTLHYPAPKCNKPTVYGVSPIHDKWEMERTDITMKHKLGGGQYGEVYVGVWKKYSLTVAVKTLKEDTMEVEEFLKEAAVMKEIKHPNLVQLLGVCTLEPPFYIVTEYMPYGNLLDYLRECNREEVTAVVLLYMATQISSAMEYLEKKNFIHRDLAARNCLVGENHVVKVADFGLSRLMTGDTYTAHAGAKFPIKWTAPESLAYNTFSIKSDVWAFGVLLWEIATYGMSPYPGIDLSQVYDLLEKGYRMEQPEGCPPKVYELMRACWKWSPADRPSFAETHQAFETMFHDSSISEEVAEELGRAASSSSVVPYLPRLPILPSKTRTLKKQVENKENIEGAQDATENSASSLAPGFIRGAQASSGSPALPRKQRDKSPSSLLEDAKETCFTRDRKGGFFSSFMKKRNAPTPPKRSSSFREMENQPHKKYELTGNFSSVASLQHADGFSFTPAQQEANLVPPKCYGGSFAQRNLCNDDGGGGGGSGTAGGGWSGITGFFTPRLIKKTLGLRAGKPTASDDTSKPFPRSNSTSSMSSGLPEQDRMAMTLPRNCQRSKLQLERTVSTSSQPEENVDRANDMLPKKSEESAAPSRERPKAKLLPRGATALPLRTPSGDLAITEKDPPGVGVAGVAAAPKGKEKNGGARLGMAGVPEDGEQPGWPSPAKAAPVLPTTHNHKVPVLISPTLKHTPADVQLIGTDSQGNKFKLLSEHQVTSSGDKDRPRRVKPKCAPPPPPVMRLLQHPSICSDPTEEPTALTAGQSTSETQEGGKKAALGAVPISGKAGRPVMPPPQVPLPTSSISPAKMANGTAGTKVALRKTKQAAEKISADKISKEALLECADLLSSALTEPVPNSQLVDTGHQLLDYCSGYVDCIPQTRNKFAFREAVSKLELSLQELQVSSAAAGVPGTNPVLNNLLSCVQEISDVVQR
Sequence of Tyrosine-protein kinase Blk (Homo sapiens) (P51451 2-505 limits assumed): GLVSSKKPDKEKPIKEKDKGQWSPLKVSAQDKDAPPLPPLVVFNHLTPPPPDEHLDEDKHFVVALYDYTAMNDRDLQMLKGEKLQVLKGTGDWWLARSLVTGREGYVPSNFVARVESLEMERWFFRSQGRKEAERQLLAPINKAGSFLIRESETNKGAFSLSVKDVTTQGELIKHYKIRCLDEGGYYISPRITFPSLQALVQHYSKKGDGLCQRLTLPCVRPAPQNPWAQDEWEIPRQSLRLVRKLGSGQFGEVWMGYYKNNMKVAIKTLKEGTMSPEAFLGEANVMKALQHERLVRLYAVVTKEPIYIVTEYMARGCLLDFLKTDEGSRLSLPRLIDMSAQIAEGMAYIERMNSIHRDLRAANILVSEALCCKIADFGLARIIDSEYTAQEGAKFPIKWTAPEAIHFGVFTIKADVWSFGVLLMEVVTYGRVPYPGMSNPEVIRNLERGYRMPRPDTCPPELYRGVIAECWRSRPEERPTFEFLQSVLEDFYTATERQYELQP
Sequence of Protein-tyrosine kinase 6 (Homo sapiens) (Q13882 whole entry, looked up): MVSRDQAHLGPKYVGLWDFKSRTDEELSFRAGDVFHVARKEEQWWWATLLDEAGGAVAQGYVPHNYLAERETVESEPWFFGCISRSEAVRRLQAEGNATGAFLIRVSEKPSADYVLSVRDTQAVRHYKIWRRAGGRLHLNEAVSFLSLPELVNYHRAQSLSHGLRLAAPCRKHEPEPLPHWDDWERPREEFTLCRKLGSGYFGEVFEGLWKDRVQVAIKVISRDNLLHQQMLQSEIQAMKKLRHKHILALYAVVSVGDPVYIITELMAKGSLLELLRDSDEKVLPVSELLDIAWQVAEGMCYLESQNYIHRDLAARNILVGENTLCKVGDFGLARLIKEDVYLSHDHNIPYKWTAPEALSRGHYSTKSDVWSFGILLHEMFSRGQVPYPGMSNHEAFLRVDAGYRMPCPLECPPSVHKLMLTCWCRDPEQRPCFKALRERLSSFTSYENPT

By inhibition is commonly meant the drop in the measured response relative to a control, in per cent. Regarding `COc1cc2ncn(-c3cc(OCc4ccccc4C(F)(F)F)c(C(C)=O)s3)c2cc1OC`, the inhibition amounted to 4.77% in assay [1]; 3.33% in assay [2]; 4.29% in assay [3]; 5.34% in [4]; 10.7% in assay [5]; 2.65% in assay [6]. Further, the inhibition is 3.72% in [7]; 6.5% in assay [8]; 10.4% in [9]; -3.01% in assay [10]; -1.92% in assay [11]; 3.79% in assay [12]. Besides, the inhibition in assay [13] was 4.29%; in assay [14] it was 4.87%; in assay [15], 2.58%; in assay [16], -3.46%; in assay [17] it was 3.98%; in assay [18], 1.17%. In addition, the inhibition in [19] was determined as 1.75%; in [20], 0.53%.
For the compound `O=C1Nc2ccc(I)cc2C1=Cc1cc(Br)c(O)c(Br)c1`, the inhibition was determined as 2.95% in [1]; 1.68% in [2]; 5.83% in assay [3]; 5.59% in assay [4]; 6.33% in [5]; 3.04% in [6]. Moreover, the inhibition is 4.7% in [7]; 4.07% in assay [8]; 6.48% in [9]; -5.83% in assay [10]; -7.49% in [11]; 1.48% in assay [12]. Further, the inhibition in assay [13] is 3.74%; in [14] it was 2.64%; in [15], 7.27%; in assay [16], 3.26%; in [17], 6.68%; in [18] it was -1.22%. Besides, the inhibition in assay [19] is -0.86%; in assay [20], -2.19%.
For the compound `COc1cc(Nc2ncc3c(C)nc(-c4cccc(C(F)(F)F)c4)n3n2)cc(OC)c1OC`, the inhibition came to 13.1% in assay [1]; 3.77% in assay [2]; 16.2% in [3]; 2.35% in assay [4]; 14.6% in assay [5]; 2.22% in assay [6]. The inhibition in assay [7] is 6.97%; in [8] it was 3.85%; in assay [9], 13.1%; in [10], -3.79%; in assay [11], -0.36%; in assay [12] it was 3.39%. For the same compound, the inhibition is 25.1% in assay [13]; -0.78% in assay [14]; 11.9% in assay [15]; 3.48% in assay [16]; 5.36% in [17]; 2.11% in assay [18]. In addition, the inhibition in assay [19] worked out at 4.31%; in [20], 4.48%.
Consider `COc1cc(N2CCN(C(C)C)CC2)ccc1Nc1nc(Nc2ccc(F)cc2C(=O)NC[C@@H](O)CO)c2cc[nH]c2n1`, for which the inhibition in assay [1] is 6.94%; in [2], 4.03%; in assay [3], 6.49%; in [4], -1.73%; in assay [5], 0.53%; in assay [6] it was 82.6%. Moreover, the inhibition in assay [7] is 69.5%; in assay [8] it was -1.39%; in assay [9] it was 1.38%; in assay [10], -4.74%; in assay [11], 7.75%; in assay [12] it was -1.34%. Besides, the inhibition in assay [13] is 0.03%; in assay [14] it was 3.82%; in assay [15] it was 4.34%; in assay [16], 4.82%; in assay [17] it was 7.68%; in [18] it was -2.66%. In addition, the inhibition in [19] is -4.6%; in assay [20], 5.74%.
Take `CN(C)CCOc1ccc(-c2cc(-c3ccc4c(c3)CCC4=NO)c(-c3ccncc3)o2)cc1`: the inhibition in assay [1] was 19.4%; in [2] it was 2.44%; in assay [3] it was 22.1%; in [4], 2.01%; in assay [5] it was 20.3%; in [6], -1.95%. Besides, the inhibition in assay [7] is -0.08%; in [8], 2.43%; in assay [9], 18.6%; in assay [10] it was 1.32%; in assay [11], 2.27%; in [12] it was -0.19%. Moreover, the inhibition in assay [13] is 6.21%; in assay [14], -1.43%; in assay [15], 1.43%; in [16], 1.76%; in assay [17] it was 15%; in assay [18], 0.42%. The inhibition in [19] is 2.57%; in assay [20], -2.53%.
On to `Fc1ccc(-c2nc3n(c2-c2ccncc2)CCS3)cc1`, for which the inhibition in [1] is 2.55%; in [2], 3.68%; in [3], 5.02%; in [4], -1.35%; in assay [5], 3.25%; in assay [6], -0.77%. Moreover, the inhibition in [7] was 0.29%; in assay [8] it was 0.16%; in [9], 4.56%; in [10], -7.95%; in assay [11] it was -3.95%; in [13] it was -0.49%. The inhibition is 2.02% in [14]; 4.87% in assay [15]; -1.54% in assay [16]; 4.07% in [17]; -2.44% in [18]; -3.5% in [19]. Also, the inhibition in assay [20] is 7.37%.
With `NS(=O)(=O)c1ccc(N/N=C2\C(=O)Nc3ccc(C(=O)NCCCn4ccnc4)cc32)cc1`, the inhibition in assay [1] was 14.2%; in assay [2], 5.66%; in [3], 15.5%; in [4], 2.77%; in assay [5], 13.3%; in [6] it was 3.7%. The inhibition in [7] is 11.1%; in assay [8], 4.28%; in assay [9] it was 9.85%; in assay [10] it was -2.66%; in assay [11], 3.27%; in assay [12], 2.75%. For the same compound, the inhibition in assay [13] was 12.2%; in [14] it was 10.2%; in [15] it was 8.26%; in assay [16] it was 4.87%; in [17], 6.65%; in [18], -1.04%. Moreover, the values for the inhibition in [19] and in assay [20] were 0.06% and 2.76%, respectively.
For the compound `CCC(=O)Nc1ccc(C)c(-c2ccc(C(=O)NCC3CC3)cc2)c1`, the inhibition in [1] is 3.61%; in assay [2] it was 2.81%; in [3], 3.14%; in assay [4] it was 2.28%; in [5], 2.9%; in [6], 1.63%. Moreover, the inhibition was 2.14% in assay [7]; 0.38% in assay [8]; 3.75% in assay [9]; -4.46% in assay [10]; -3.83% in assay [11]; 1.71% in assay [12]. Moreover, the inhibition in assay [13] was 3.32%; in assay [14], 1.57%; in assay [15], 3.88%; in [16], 4.7%; in assay [17], 5.22%; in [18] it was -0.35%. For the same compound, the inhibition came out at 0.22% in assay [19] and 2.98% in [20].
